Our source for the inhibition values is PubChem BioAssay AID651610 (Broad Institute, 2012).

The structures appear in SMILES notation. About 3,900 (1.1%) of roughly 360,000 compounds were called active. The list comes from a sample in which actives are over-represented; it also holds similar structures and randomly drawn compounds. A number with no mark means an inactive call.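 The calls were made as follows: active = mean replicate inhibition score of at least 50 and every replicate individually at or above 50; inconclusive = only one of the two criteria met; inactive = mean below 50 and not all replicates reaching 50.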

The test in a line: blockers of JRFL envelope-mediated fusion – HeLa-JRFL effector, CEM21 target cells, luciferase, primary screen (AID 651610).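 Also: 0% = plate neutral controls and 100% = maraviroc near 300 nM.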 Particulars: HeLa-JRFL Env/CEM21 cell fusion, active compounds read high; at 16.7 µM unless noted.
Broadly, the inhibition is the change of the read-out against control, counted positive when it falls. As to `C[C@@H](O)C#Cc1cnc2c(c1)C(=O)N([C@@H](C)CO)C[C@H](C)[C@H](CN(C)C(=O)c1ccccc1F)O2`, the inhibition was 5.54%. For `COc1ccc(S(=O)(=O)N(C)C[C@H]2Oc3ccc(NC(=O)Nc4ccccc4)cc3CC(=O)N([C@H](C)CO)C[C@@H]2C)cc1` the value was -2.93%; for `Cc1ccc(S(=O)(=O)N[C@H]2CC[C@@H](CC(=O)NCc3ccc(Cl)c(Cl)c3)O[C@H]2CO)cc1`, 16.7%; for `Cc1noc(C)c1NC(=O)N(C)C[C@H]1Oc2ccc(NC(=O)Cn3cnnn3)cc2CC(=O)N([C@H](C)CO)C[C@@H]1C`, -12.7%.

Consider `COc1ccc([Si](C)(C)[C@@H]2[C@@H](CCO)O[C@]3(C(=O)N(Cc4ccccc4)c4ccc(N5CCC5=O)cc43)[C@H]2C)cc1`, for which the inhibition is 15.1%. Regarding `COc1ccc(Nc2nc(NCc3ccco3)nc(N/N=C/c3ccccc3Cl)n2)cc1`, the inhibition is -11.9% [at 12.3 µM]. For the molecule `COc1ccc(S(=O)(=O)N(C)C[C@H]2OCCCC[C@@H](C)Oc3ccc(NC(=O)c4ccncc4)cc3C(=O)N([C@H](C)CO)C[C@@H]2C)cc1`, the inhibition is 13.6%. On to `O=C1c2cccnc2C(Nc2ccc(S(=O)(=O)N3CCCCCC3)cc2)N1Cc1ccccc1` (stereo unspecified), for which the inhibition was 75.5% [at 12.3 µM] (active). With `COc1ccc(C(CNC(=O)COc2ccccc2OC)N2CCCCC2)cc1` (stereo unspecified), the inhibition was 1.58% [at 12.3 µM]. As to `CCOC(=O)C(Cc1ccc(N)cc1)N1C(=O)c2ccccc2C1=O` (stereo unspecified), the inhibition was 6.82% [at 12.3 µM].

Take `COc1ccc(NC(=O)Nc2ccc3c(c2)C(=O)N([C@@H](C)CO)C[C@@H](C)[C@H](CN(C)C(=O)NC(C)C)OCCCC[C@H](C)O3)cc1`: the inhibition is 11.6%. For `Cc1ccc(C(NC(=O)C2CCN(CCOc3ccc(Cl)cc3Cl)CC2)c2ccccn2)cc1` (stereo unspecified), the inhibition is 6.28% [at 12.3 µM]. Consider `COc1ccccc1NC(=O)N[C@H]1CC[C@@H](CCn2cc(C3(O)CCCC3)nn2)O[C@@H]1CO`, for which the inhibition was -2.19%. For `CC1CCN(C(=O)c2ncn3c2C(=O)N[C@@H](C)C3)CC1` the value was 131% [at 12.3 µM] (active); for `COC(=O)c1ccccc1NC(=O)CSc1n[nH]c(-c2ccncc2)n1`, 9.97% [at 12.3 µM]. As to `CC1CCCCN1S(=O)(=O)c1ccc(C(=O)Nc2nnc(-c3cccs3)o2)cc1` (stereo unspecified), the inhibition was 80.2% [at 12.3 µM] (active). Take `COc1ccc(CN(C)C[C@H]2Oc3c(NC(=O)Nc4ccccc4)cccc3C(=O)N([C@@H](C)CO)C[C@@H]2C)cc1`: the inhibition is 6.99%. Regarding `O=C1C=C(c2cc(C(F)(F)F)cc(C(F)(F)F)c2)C[C@@H](c2ccc3c(c2)OCO3)C1`, the inhibition was 14.8% [at 12.3 µM]. Turning to `COc1ccc(CNCCCNCc2ccc(OC)c(OC)c2)cc1OC`, the inhibition was -12.6% [at 12.3 µM]. As for `CCCCn1nnnc1C(c1ccccc1)N1CCN(c2ccccc2OC)CC1` (stereo unspecified), the inhibition is 6.77% [at 12.3 µM]. In the case of `CCCNC(=O)N1[C@@H](C#N)[C@H](c2ccc(-c3ccc(C(=O)N(C)C)cc3)cc2)[C@@H]1CO`, the inhibition was 26%. For `COc1ccc(NC(=O)N(C)C[C@@H]2OCCCC[C@@H](C)Oc3ccc(N(C)C)cc3C(=O)N([C@H](C)CO)C[C@@H]2C)cc1` the value was 7.61%; for `COc1ccc2c3c(n(C)c2c1)[C@H](CO)N(C(=O)NC(C)C)CC31CCN(C(=O)NC(C)C)CC1`, 25.2%. On to `O=C(N/N=C\c1cc2c(cc1Cl)OCO2)c1ccc(Br)s1`, for which the inhibition is -61.6% [at 12.3 µM]. Turning to `CCOC(=O)c1c(NC(=O)C2(C)Cc3ccccc3C(=O)O2)sc2c1CCCC2` (stereo unspecified), the inhibition was 14.6% [at 12.3 µM].

With `COc1ccc2c3c(n(C)c2c1)[C@@H](CO)N(C(=O)Nc1cccc(F)c1)CC31CCN(Cc2nccs2)CC1`, the inhibition is 23.1%. For the molecule `C[C@@H]1CN([C@@H](C)CO)S(=O)(=O)c2ccc(C#CC3CCCC3)cc2O[C@H]1CN(C)S(C)(=O)=O`, the inhibition was 6.95%. As for `CC1(Cc2cccc(C#N)c2)C(=O)Nc2ccc(-c3cccc(C(F)(F)F)c3)cc21` (stereo unspecified), the inhibition was 76.4% [at 12.3 µM] (active). Turning to `CNc1nccc(-c2ccc(Cl)cc2)c1C#N`, the inhibition was 58.1% [at 12.3 µM] (active). With `O=C(Nc1ccc(C(F)(F)F)cc1)N[C@@H]1CC[C@@H](CCNC(=O)c2ccccc2F)O[C@H]1CO`, the inhibition is -1.09%. For `COc1ccc(CN(C)C[C@@H]2OCCCC[C@@H](C)Oc3ccc(NC(=O)Nc4ccc(C(F)(F)F)cc4)cc3C(=O)N([C@H](C)CO)C[C@H]2C)cc1` the value was 40.3%; for `COc1cccc(NC(=O)N[C@@H]2CC[C@H](CC(=O)Nc3ccccc3)O[C@@H]2CO)c1`, -24.4%; for `N#C[C@H]1[C@H](c2ccc(C#Cc3ccc(F)cc3)cc2)[C@@H](CO)N1C(=O)C1CCCC1`, 10.1%. For `NCC[C@@H]1CC[C@@H](NC(=O)C2CCCC2)[C@H](CO)O1` the value was -16.5%; for `C[C@H](CO)N1C[C@H](C)[C@@H](CN(C)S(=O)(=O)c2cccs2)OCc2ccccc2-c2ccccc2C1=O`, 3.13%; for `Cc1ccc(S(=O)(=O)N(C)C[C@H]2Oc3ccc(NS(C)(=O)=O)cc3CC(=O)N([C@@H](C)CO)C[C@H]2C)cc1`, -22.8%. As for `CN1CC(c2ccccc2)C2(COc3ccccc3C2=O)C12C(=O)Nc1ccccc12` (stereo unspecified), the figure is 108% [at 12.3 µM] (active). On to `OCCN1CCN(C(=S)c2ccc(-c3ccccc3)cc2)CC1`, for which the inhibition is 71.3% [at 12.3 µM] (active). For `CCCCCCCCN1C(=O)[C@@H](CC(=O)NCc2ccc(C)o2)C[C@@]2(C(=O)OC)C1=C[C@H](C(C)(C)C)O[C@@H]2C` the value was 38% [at 12.3 µM]. Turning to `CCOC(=O)C1=C(c2ccccc2)NC(=O)NC1c1cc(OCC)c(O)c([N+](=O)[O-])c1` (stereo unspecified), the inhibition is -15.8% [at 12.3 µM]. Take `C[C@@H]1CCCCO[C@@H](CN(C)CC2CC2)[C@H](C)CN([C@H](C)CO)C(=O)c2cc(NC(=O)C3CCCCC3)ccc2O1`: the inhibition is -2.41%.
